For experiment [1], the target named is Estrogen receptor (Homo sapiens) (UniProt P03372). In words: qHTS assay for small molecule agonists of estrogen receptor alpha signaling (AID 588514; calls by dose curve;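 also: 0% = vehicle only and 100% = reference agonist; nearly all actives have a fitted effect of over 70% in size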). A digest of the protocol: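 Cells were plated at 5000/well, incubated 4 hrs at 37 C, dosed with compound titration series, incubated 18 hrs at 37 C, loaded with CCF4 dye for 2 hrs at RT, then fluorescence was read.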
Sequence of Estrogen receptor (Homo sapiens) (P03372 whole entry, looked up): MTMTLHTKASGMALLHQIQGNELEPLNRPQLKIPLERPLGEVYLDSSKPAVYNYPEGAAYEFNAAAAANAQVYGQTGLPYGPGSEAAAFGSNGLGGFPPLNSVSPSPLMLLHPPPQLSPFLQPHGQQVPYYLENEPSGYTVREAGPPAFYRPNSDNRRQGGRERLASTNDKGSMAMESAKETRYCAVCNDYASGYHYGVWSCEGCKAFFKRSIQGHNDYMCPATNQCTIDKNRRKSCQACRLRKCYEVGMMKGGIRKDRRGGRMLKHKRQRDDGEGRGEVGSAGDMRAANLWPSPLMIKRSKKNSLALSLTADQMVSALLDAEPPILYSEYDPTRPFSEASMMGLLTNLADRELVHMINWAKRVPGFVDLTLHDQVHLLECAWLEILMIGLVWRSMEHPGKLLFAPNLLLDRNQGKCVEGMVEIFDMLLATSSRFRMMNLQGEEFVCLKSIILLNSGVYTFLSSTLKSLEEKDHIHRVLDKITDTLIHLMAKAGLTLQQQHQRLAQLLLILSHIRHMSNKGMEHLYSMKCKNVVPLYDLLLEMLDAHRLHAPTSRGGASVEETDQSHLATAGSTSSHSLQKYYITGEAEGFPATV
Background: In qHTS, concentration-response curves come from the screen itself.

Experiment [2] concerns the target Bile acid receptor (Homo sapiens) (UniProt Q96RI1). In words: qHTS assay for small molecule antagonists of farnesoid X receptor signaling (AID 588526; calls by dose curve; also: % is scaled to controls: 0 for no effect and ±100 for the full control effect). Put shortly: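 Beta-lactamase reporter antagonist mode: HEK293T FXR-UAS-bla cells, titrated compound, CDCA stimulation, 16 h 37 C, CCF4 dye 2 h RT. Data normalized to CDCA 50 uM and DMSO; Hill-fit IC50.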
Experiment [3] deals with Glucocorticoid receptor (Homo sapiens) (UniProt P04150). The experiment in a line: qHTS assay for small molecule antagonists of glucocorticoid receptor signaling (AID 588533; active = well fitted inhibition curve with a large enough effect in the signal ratio, with a control signal flat, not every such curve was filed as active; the % refers to the signal ratio;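 also: cells stimulated with 2 nM dexamethasone as agonist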; also: potency is read from the fitted curve at half-maximal effect). Put shortly:
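Antagonist-mode qHTS: compound titrations added to GRE-bla HeLa cells, then dexamethasone 2 nM final; 18 h, 37 C. CCF4 FRET fluorescence normalized to dexamethasone and DMSO; IC50 from Hill fit.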

Experiment [4] in a line: qHTS assay for small molecule antagonists of peroxisome proliferator-activated receptor delta signaling (AID 588535; active = well fitted inhibition curve with a large enough effect in the signal ratio, with a control signal flat, not every such curve was filed as active; the % refers to the signal ratio;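 as to max response: cells co-treated with a PPAR-delta agonist as stimulator during compound exposure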). The following applies: HEK293T PPARd-UAS-bla, beta-lactamase FRET ratio, 18 h; 460 nm channel. A digest of the protocol: (§1)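 HEK293T PPAR-delta-UAS-bla cells, 4000/well, 2% charcoal/dextran FBS; 5 h 37 C; cpd titration; 18 h 37 C; CCF4 2 h RT; FI 460/530 nm; Hill fit → IC50, efficacy.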

Experiment [5] concerns the target Peroxisome proliferator-activated receptor delta (Homo sapiens) (UniProt Q03181). The description is as above. Put shortly:
as §1

The target in experiment [6] is Peroxisome proliferator-activated receptor gamma (Homo sapiens) (UniProt P37231). The experiment in a line: qHTS assay for small molecule agonists of peroxisome proliferator-activated receptor gamma signaling (AID 588536; active = well fitted curve in the direction sought with a large enough effect in the signal ratio, with a control signal flat, not every such curve was filed as active; the % refers to the signal ratio;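 also: 0% = DMSO basal wells and 100% = rosiglitazone at 2 µM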). Put shortly:
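Test agents, titrated, stimulated HEK293 UAS-bla cells overnight (16 h, 37 C). Substrate CCF4 was then added for two hours at room temperature before fluorescence reading.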

Experiment [7] shares this target. In words: qHTS assay for small molecule antagonists of peroxisome proliferator-activated receptor gamma signaling (AID 588537; active = well fitted inhibition curve with a large enough effect in the signal ratio, with a control signal flat, not every such curve was filed as active; the % refers to the signal ratio; also: potency is read from the fitted curve at half-maximal effect). A digest of the protocol:
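Antagonist mode, beta-lactamase reporter in HEK293; charcoal/dextran FBS 1%; 3000 cells/well, 37 C 6-6.5 h; cpd titration + rosiglitazone 50 nM final, 16 h 37 C; CCF4, 2 h RT; 460/530 nm; Hill fit → IC50, efficacy.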

Experiment [8] is described as follows: qHTS assay for small molecule agonists of retinoid X receptor alpha signaling (AID 588544; calls by dose curve;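 as to activation: 0% = DMSO basal wells and 100% = reference agonist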). The following applies: HEK293T RXRa-UAS-bla, beta-lactamase reporter, 18 h; 530 nm emission.
Experiment [9] addresses Retinoic acid receptor RXR-alpha (Homo sapiens) (UniProt P19793). The description is as above.
Experiment [10] shares this target. In words: qHTS assay for small molecule antagonists of retinoid X receptor alpha signaling (AID 588546; active = well fitted inhibition curve with a large enough effect in the signal ratio, with a control signal flat, not every such curve was filed as active; the % refers to the signal ratio; also: potency is read from the fitted curve at half-maximal effect;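 as to max response: cells stimulated with 9-cis-retinoic acid as agonist; % is scaled to controls: 0 for no effect and ±100 for the full control effect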). The following applies: HEK293T RXRa-UAS-bla, beta-lactamase ratio, antagonist mode. Put shortly:
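Beta-lactamase reporter inhibition, read as CCF4 fluorescence ratio (ex 405, em 460/530 nm) after 2 h at RT. HEK293T UAS-bla cells, 2500/well, were stimulated with 9-cis-RA at 500 or 100 nM final alongside test compound for 18 h at 37 C.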

Experiment [11] concerns the target Nuclear receptor subfamily 1 group I member 2 (Rattus norvegicus) (UniProt Q9R1A7). The experiment in a line: qHTS assay for small molecule activators of the rat pregnane X receptor (rPXR) signaling pathway (AID 651751; call rule not given here; also: 0% is about no effect). Particulars: rPXR reporter cells, luciferase (One-Glo), 24 h.
Experiment [12] in a line: qHTS assay for small molecule activators of the human pregnane X receptor (PXR) signaling pathway (AID 720659; call rule not given here; also: 0% is about no effect).
Experiment [13] is described as follows: qHTS Assay for Identification of Small Molecule Antagonists for Thrombopoietin (TPO) Signaling Pathway (AID 918). Also: potency is read from the fitted curve at half-maximal effect; nearly all actives have a fitted effect of over 60% in size. The following applies: TPO-dependent cell signaling reporter, antagonist mode. Put shortly:
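Ba/F3 (murine, hTPO-R, GPIIb-luc reporter); overnight IL-3 withdrawal; cpd + TPO 26 pM final (EC50); 24 h 37 C/5% CO2; Steadylite luminescence after 10 min RT.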

The target in experiment [14] is Muscarinic acetylcholine receptor M1 (Rattus norvegicus) (UniProt P08482). In words: qHTS Assay for Antagonists of Acetylcholine Muscarinic M1 Receptor: Kinetic Measurement of Intracellular Calcium Response (AID 943). Also: nearly all actives have a fitted effect of over 75% in size. Also: potency is read from the fitted curve at half-maximal effect. Put shortly: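 Rat M1-CHO cells, 2000/well, overnight → Fluo-4 no-wash dye with probenecid, 1 h 37C → compound 10 min, room temp → basal read 6 s → carbachol EC80 (100 nM) → 4 min kinetic read; peak/basal.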
Sequence of Muscarinic acetylcholine receptor M1 (Rattus norvegicus) (P08482 whole entry, looked up): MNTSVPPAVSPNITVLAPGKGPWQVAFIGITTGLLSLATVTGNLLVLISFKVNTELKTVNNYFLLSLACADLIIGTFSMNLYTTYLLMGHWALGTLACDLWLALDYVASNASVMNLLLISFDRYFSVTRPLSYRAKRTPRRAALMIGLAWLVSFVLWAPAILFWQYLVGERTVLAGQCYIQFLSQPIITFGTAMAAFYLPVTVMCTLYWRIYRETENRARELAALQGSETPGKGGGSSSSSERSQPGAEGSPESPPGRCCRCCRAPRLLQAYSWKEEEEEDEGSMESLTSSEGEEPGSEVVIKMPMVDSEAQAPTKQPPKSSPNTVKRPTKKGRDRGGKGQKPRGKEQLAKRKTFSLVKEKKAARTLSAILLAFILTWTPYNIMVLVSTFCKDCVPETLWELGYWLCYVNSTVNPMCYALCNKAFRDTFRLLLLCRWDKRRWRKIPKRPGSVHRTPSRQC

For experiment [15], the target named is Androgen receptor (Homo sapiens) (UniProt P10275). In words: qHTS assay for small molecule agonists of androgen receptor signaling (AID 588515; active = well fitted curve in the direction sought with a large enough effect in the signal ratio, with a control signal flat; the % refers to the signal ratio; also: % is scaled to controls: 0 for no effect and ±100 for the full control effect). The following applies: AR-UAS-bla HEK293, beta-lactamase ratio, agonist 16 h; stronger effect = higher value. A digest of the protocol: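 EC50 and efficacy came from Hill fits of titrations (up to 92 uM) normalized to 30 nM R1881 as 100% and DMSO as 0%. Compound exposure was 16 h at 37 C on AR-UAS-bla HEK293 cells, with a 405/460/530 nm CCF4 fluorescence read.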

Experiment [16] in a line: qHTS assay for small molecule activators of the nuclear factor-kappa B (NF-kB) signaling pathway (AID 651749; active = well fitted activation curve with a large enough effect in the signal ratio; the % refers to the signal ratio; also: series mostly up to about 77 µM; % of control where 0% means no effect). Particulars: NF-kB-bla ME-180 cells, beta-lactamase FRET ratio, 16 h; activation: stronger effect = higher value. A digest of the protocol: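 Readout: beta-lactamase reporter driven by an NF-kB response element, detected fluorescently as loss of FRET. Cells were the ME-180 line, treated 16 hr at 37C with pin-transferred compound.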

Experiment [17] is described as follows: qHTS Assay for Identification of Small Molecule Agonists for Hypoxia Response Element Signaling Pathway (AID 914; active = well fitted activation curve with a large enough effect in the signal ratio, with a control signal flat, not every such curve was filed as active; the % refers to the signal ratio; also: % of control where 0% means no effect). The following applies: ME-180 (cervical carcinoma) HRE-bla reporter, beta-lactamase ratio, CoCl2, 17 h; activation: stronger effect = higher value. A digest of the protocol:
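In Opti-MEM containing 0.5% dialyzed FBS and 10 mM HEPES, ME-180 HRE-bla cells received a compound titration and EC50 CoCl2. They were incubated 17 hours, then CCF4-loaded 2.5 hours at room temperature before ratio reading.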

The target in experiment [18] is Muscarinic acetylcholine receptor M1 (Rattus norvegicus) (UniProt P08482). The experiment in a line: qHTS Assay for Antagonists of Acetylcholine Muscarinic M1 Receptor: Measurement of IP-One Response (AID 944). Also: nearly all actives have a fitted effect of over 75% in size. A digest of the protocol:
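M1-CHO (rat), 2000 cells/well, overnight recovery; cpd 10 min; carbachol EC80 (200 nM), 30 min, HEPES buffer + 50 mM LiCl pH 7.4; IP-One HTRF, Ex 337, Em 620/665 nm.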

A short description of experiment [19]: qHTS assay to identify small molecules that stimulate interleukin-8 (IL-8) secretion (AID 651758; active = well fitted activation curve with a large enough effect in the signal ratio; the % refers to the signal ratio; also: potency is read from the fitted curve at half-maximal effect). A digest of the protocol: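 Secreted IL-8 measured by TR-FRET sandwich (cryptate and XL665 antibodies) from THP-1 cells exposed to compound overnight (16 hrs, 37 C).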
Experiment [20] in a line: qHTS Assay for Identification of Small Molecule Agonists for Thrombopoietin (TPO) Signaling Pathway (AID 917). Also: % is scaled to controls: 0 for no effect and ±100 for the full control effect. Put shortly:
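Murine Ba/F3 cells expressing human TPO receptor and GPIIb-promoter luciferase, IL-3-starved overnight, given compound plus TPO at 26 pM (EC50). After 24 h at 37 C, 5% CO2, luminescence read.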

Values joined by “and” are separate entries in the source; they are usually repeats but may differ in a detail not shown here. Equal entries are not always repeated. Results filed as inconclusive are left out. Some compounds were tested as several samples or in several runs, with calls that do not always agree. Active and inactive are the calls of the source. Unless noted, calls follow the shape of the dose curve; as a rule, active = well fitted curve in the direction sought with a large enough effect; inconclusive = small, poorly fitted or top-dose-only effect, or another doubt; inactive = no such curve, though single readings can be large; an effect the other way counts as inactive or inconclusive. Where a SMILES comes first, the peptide text is derived from it.

Sequence of Peroxisome proliferator-activated receptor delta (Homo sapiens) (Q03181 whole entry, looked up): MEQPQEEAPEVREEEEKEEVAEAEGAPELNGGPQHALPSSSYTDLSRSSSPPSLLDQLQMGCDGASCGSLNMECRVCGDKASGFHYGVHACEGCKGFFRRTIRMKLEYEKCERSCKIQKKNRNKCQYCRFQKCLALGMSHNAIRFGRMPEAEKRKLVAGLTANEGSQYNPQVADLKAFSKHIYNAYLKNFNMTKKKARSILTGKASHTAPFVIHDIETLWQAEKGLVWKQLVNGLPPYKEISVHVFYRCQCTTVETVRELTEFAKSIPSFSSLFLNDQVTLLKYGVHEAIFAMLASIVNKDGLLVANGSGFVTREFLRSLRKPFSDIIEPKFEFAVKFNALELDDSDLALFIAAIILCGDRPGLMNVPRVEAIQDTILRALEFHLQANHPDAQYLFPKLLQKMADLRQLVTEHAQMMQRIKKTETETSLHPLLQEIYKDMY
Sequence of Retinoic acid receptor RXR-alpha (Homo sapiens) (P19793 whole entry, looked up): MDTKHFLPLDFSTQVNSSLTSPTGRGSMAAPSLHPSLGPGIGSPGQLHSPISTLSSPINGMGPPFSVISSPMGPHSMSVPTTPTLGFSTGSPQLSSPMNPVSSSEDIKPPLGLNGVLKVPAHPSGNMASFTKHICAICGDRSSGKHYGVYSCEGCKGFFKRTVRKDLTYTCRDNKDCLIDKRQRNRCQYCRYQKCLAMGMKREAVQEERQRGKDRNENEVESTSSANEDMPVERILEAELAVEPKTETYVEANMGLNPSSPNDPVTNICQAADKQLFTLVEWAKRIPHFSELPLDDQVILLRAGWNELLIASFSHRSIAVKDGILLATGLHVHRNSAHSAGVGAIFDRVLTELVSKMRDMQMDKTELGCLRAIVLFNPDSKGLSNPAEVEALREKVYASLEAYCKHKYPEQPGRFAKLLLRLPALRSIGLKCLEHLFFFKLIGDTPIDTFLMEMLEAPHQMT
Sequence of Glucocorticoid receptor (Homo sapiens) (P04150 whole entry, looked up): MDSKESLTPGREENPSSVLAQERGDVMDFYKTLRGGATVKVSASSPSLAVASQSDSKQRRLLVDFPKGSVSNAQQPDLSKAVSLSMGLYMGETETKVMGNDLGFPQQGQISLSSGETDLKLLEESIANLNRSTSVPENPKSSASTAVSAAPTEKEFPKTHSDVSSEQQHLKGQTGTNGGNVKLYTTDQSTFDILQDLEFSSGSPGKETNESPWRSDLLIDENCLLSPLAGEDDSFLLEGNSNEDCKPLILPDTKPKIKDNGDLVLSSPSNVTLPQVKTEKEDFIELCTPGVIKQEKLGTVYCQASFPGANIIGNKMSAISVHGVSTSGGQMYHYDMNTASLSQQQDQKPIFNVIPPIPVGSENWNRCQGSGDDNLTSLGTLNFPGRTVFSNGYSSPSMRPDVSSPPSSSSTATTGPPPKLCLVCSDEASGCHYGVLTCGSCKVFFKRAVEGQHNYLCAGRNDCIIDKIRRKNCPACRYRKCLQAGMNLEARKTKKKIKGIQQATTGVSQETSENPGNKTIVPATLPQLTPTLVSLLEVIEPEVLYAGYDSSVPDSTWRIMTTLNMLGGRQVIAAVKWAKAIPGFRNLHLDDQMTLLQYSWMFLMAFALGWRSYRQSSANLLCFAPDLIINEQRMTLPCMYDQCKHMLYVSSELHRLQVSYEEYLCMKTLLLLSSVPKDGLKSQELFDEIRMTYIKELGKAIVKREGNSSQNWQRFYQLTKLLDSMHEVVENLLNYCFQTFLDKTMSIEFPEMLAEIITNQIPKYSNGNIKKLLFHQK
Sequence of Peroxisome proliferator-activated receptor gamma (Homo sapiens) (P37231 whole entry, looked up): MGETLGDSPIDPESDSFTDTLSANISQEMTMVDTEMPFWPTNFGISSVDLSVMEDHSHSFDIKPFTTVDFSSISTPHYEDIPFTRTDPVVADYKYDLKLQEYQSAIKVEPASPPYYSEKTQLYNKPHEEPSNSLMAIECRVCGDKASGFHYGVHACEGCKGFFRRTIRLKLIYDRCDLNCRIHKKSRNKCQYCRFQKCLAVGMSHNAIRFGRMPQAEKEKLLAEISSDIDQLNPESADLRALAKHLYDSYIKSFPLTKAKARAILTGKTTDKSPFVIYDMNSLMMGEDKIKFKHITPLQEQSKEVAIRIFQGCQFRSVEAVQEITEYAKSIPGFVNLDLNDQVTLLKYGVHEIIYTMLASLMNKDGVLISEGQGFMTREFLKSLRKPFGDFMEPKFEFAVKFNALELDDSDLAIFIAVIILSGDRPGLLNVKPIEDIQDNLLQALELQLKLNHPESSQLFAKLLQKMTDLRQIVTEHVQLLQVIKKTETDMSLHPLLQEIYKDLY
Sequence of Bile acid receptor (Homo sapiens) (Q96RI1 whole entry, looked up): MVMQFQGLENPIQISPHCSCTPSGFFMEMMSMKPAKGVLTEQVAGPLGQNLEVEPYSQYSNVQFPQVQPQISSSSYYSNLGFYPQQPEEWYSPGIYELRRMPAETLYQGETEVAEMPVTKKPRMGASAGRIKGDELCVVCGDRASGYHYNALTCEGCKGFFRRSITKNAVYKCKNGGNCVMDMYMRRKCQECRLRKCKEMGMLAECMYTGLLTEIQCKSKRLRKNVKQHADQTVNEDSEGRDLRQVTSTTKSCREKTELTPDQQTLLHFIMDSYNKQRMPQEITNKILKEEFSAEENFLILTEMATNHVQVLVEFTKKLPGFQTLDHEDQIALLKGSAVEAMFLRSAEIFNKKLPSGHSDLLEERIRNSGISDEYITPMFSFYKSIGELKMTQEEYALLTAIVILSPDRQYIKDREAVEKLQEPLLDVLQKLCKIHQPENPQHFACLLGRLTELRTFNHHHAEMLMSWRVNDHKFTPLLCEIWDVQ
Sequence of Nuclear receptor subfamily 1 group I member 2 (Rattus norvegicus) (Q9R1A7 whole entry, looked up): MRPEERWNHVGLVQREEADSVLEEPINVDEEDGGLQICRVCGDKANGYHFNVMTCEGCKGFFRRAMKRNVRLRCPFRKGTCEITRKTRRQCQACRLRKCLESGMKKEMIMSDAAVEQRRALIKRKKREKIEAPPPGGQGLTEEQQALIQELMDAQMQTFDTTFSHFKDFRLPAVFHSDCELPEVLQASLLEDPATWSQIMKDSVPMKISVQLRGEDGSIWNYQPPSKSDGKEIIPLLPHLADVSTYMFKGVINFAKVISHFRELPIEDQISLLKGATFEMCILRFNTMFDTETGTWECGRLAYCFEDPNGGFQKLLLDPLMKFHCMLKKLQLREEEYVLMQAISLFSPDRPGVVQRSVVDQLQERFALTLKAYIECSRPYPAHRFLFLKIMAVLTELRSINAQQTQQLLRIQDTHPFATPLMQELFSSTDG

With `FC(F)(F)c1ccc(Cl)cc1`, the Potency entry in [1], in experiment [2], in experiment [3], in experiment [5], in [6] and in experiment [7] was “inactive” throughout. In experiment [9], the Potency result is “inactive”. Besides, the max response in experiment [4] was -2.48% and -14.3%; in experiment [8], -3.02% and -12.4%; in experiment [10], -8.02% (inactive); in experiment [11], -0.484% (inactive) and -1.67% (inactive). Further, the call in [12] was inactive.
On to `Nc1ccccc1C(=O)OCCc1ccccc1`, for which the Potency result in [3] and in experiment [7] was “inactive” each time. In addition, the max response in experiment [10] is -9.65% (inactive). For the same molecule, the result in experiment [12] was inactive.
For the molecule `CN(C)c1ccc(N=O)cc1`, in experiment [1], the Potency result is “inactive”.
Take `C[C@]12Cc3cn4c(nc3C=C1CC[C@H]1[C@@H]2CC[C@@]2(C)[C@H]1CC[C@@]2(O)C#N)nc1ccccc14`: the Potency in [13] was 10 µM (active). The Potency result in [14] is “inactive”.
On to `CC(C)CC(C)Nc1ccc(Nc2ccccc2)cc1` (stereo not given), for which the max response in experiment [10] is -33.2% (inactive).
`O=C1C2(Cl)C3(Cl)C4(Cl)C(Cl)(Cl)C5(Cl)C3(Cl)C1(Cl)C5(Cl)C24Cl` (stereo not given): the activation in experiment [15] was 0.62% (inactive); in [16], 4.98% (inactive). Also, the Potency was 39.8 µM (active) in [3]; 44.7 µM (active) and inactive in experiment [7].
In the case of `CN[C@@H](C)[C@@H](O)c1ccccc1`, in experiment [17], the activation is 24.4% (inactive). For the same molecule, in experiment [13], the Potency is 3.16 µM (active). The Potency entry in experiment [14] and in experiment [18] was “inactive” in each case.
For the molecule `O=C(O)C1C(C(=O)O)C2(Cl)C(Cl)=C(Cl)C1(Cl)C2(Cl)Cl` (stereo not given), the Potency entry in experiment [1], in experiment [2], in experiment [3] and in experiment [9] was “inactive” throughout. For the same molecule, the values for the max response in [10] and in experiment [11] were -12.3% (inactive) and 0.252% (inactive), respectively. In addition, the activation in [16] is 0.511% (inactive).
In the case of `N#CC(Cl)Cl`, the activation in experiment [15] was 16.6% (inactive); in experiment [16], -2.38% (inactive). Besides, the max response in experiment [8] was 17.1%; in [10], 0.201% (inactive); in experiment [11] it was 0.641% (inactive). For the same molecule, in [9], the Potency result was “inactive”. In addition, the result in experiment [12] was inactive.
As for `ClC1=C(Cl)C2(Cl)C3C(Cl)C(Cl)CC3C1(Cl)C2(Cl)Cl` (stereo not given), in [15], the activation was -9.52% (inactive). The Potency in experiment [19] is 42.2 µM (active).
Consider `Clc1ccc(C(c2ccc(Cl)cc2)C(Cl)Cl)cc1`, for which the Potency result in experiment [1], in [5] and in experiment [9] was “inactive” in each case. Moreover, the max response is -7.51% in experiment [4] and -1.02% in [8].
Regarding `[CH3][Hg][Cl]`, the Potency in experiment [10] is 2.24 µM (active).
Regarding `CC1=C(C(=O)OC(C)C)[C@]2(C(=O)N(CC(N)=O)c3ccccc32)C(C#N)=C(N)O1`, the activation in experiment [17] is -4.16% (inactive).
`O=[N+]([O-])C(Br)Br`: in [15], the activation was 6.33% (inactive). The max response in [4] is -33.2%; in [8], -3.79%; in experiment [10], 3.78% (inactive); in [11] it was 1.81% (inactive). For the same molecule, the Potency result in experiment [5], in [6], in experiment [7] and in experiment [9] was “inactive” each time. Also, in experiment [12], the result was inactive.
For the molecule `C[C@@H]1O[C@@H](O[C@H]2C[C@@H](O)[C@]3(CO)[C@@H]4[C@@H](O)C[C@]5(C)[C@H](C6=CC(=O)OC6)CC[C@@]5(O)[C@H]4CC[C@@]3(O)C2)[C@H](O)[C@H](O)[C@@H]1O`, the outcome in experiment [20] was inactive.
Take `CC(C)C[C@H](NC(=O)[C@@H]1CCCN1C(=O)[C@@H](N)Cc1ccc(O)cc1)C(=O)NCC(N)=O` (H-YPLG-NH2): in experiment [17], the activation was -10.4% (inactive).
On the same count and under the same terms, the same measure for `OC(Cc1ccccc1)(c1ccccc1)C1CN2CCC1CC2` (stereo not given): 10.8% (inactive).
Consider `O=[N+]([O-])c1ccc(O[C@H]2O[C@@H](CO)[C@@H](O)[C@@H](O)[C@@H]2F)c([N+](=O)[O-])c1`, for which the Potency result in [18] is “inactive”.
Turning to `Oc1cc2c(cc1O)[C@H]1c3ccccc3CN[C@@H]1CC2`, in experiment [13], the Potency is 10 µM (active). For the same molecule, the Potency entry in [14] and in experiment [18] was “inactive” in each case.
With `CC1CN=C(Nc2ccc(N(C)C)cc2)S1` (stereo not given), the activation in experiment [17] is 1.86% (inactive).
With `CC1CCC(C(C)C)C(OP(N)(=O)c2ccccc2)C1` (stereo not given), the activation in experiment [17] is -7.02% (inactive).
For the molecule `O[C@@H]1CCCC[C@H]1N1CCC(c2ccccc2)CC1`, the molecule was classed as inactive in experiment [20]. Besides, the Potency in experiment [14] was 14.1 µM (active). Moreover, the Potency result in experiment [18] was “inactive”.
In the case of `Oc1ccc2c3c1O[C@@H]1[C@@H](O)CC[C@]4(O)[C@H](C2)N(CC2CCC2)CC[C@@]314`, the Potency entry in experiment [18] is “inactive”.
In the case of `COC[C@H]1OC(=O)c2coc3c2[C@@]1(C)C1=C(C3=O)[C@H]2CCC(=O)[C@@]2(C)C[C@H]1OC(C)=O`, the Potency result in experiment [14] was “inactive”.

For the origin of these results see PubChem BioAssay (NCATS).
